# Compound activity deposited in PubChem by Broad Institute.
# HIV Env fusion: HIV envelope-mediated fusion inhibition. HeLa-JRFL Env/CEM21 cell fusion, luciferase. inhibition, % at 12.3 µM. 1.1% of 360,000 active;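 active means mean replicate inhibition score of at least 50 and every replicate individually at or above 50; inconclusive means only one of the two criteria met; inactive means mean below 50 and not all replicates reaching 50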;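 further: 0% = plate neutral controls and 100% = maraviroc near 300 nM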
# CFTR F508del cor: CFTR F508del correction in bronchial cells. CFBE cells, YFP halide quenching; stimulated with forskolin plus potentiator P3; % fluorescence drop versus neutral controls. activity (quench increase), % at 7.58 µM. 0.36% of 350,000 active;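 active means mean added fluorescence quench of at least 8% versus neutral control, with both replicates also reaching 8%; inconclusive means only one of the mean or replicate conditions met; inactive means mean below 8% and not both replicates reaching 8%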;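 further: cells transiently co-express mutant CFTR-F508del with the halide-sensitive YFP; corrector assay measuring rescue of mutant channel to the surface after 24 h compound exposure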
# ALR H2O2 inh: human ALR oxidase inhibition via reduced H2O2; P55789; purified ALR, DTT oxidation, H2O2 HRP-luminol luminescence; inhibition, % (test concentration not listed); 3.8% of 290,000 active; AID 485317;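 active means mean replicate inhibition above about 79%, with every replicate also reaching it, limit read from the data; inconclusive means only one of the two criteria met; inactive means mean below limit and not every replicate reaching it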
# PglD inh: PglD (C. jejuni) enzyme inhibition. purified PglD enzyme, DTNB colorimetric CoA detection. inhibition, % at 12.5 µM. 0.098% of 360,000 active. AID 602405; in the data active means inhibition above about 16%, passing the limit was not always enough; inconclusive means no clear call, values can overlap the other calls
# NSD2 inh: blocks human histone methyltransferase NSD2. 0.54% of 310,000 active. NSD2 peptide methylation, AlphaScreen, 120 min. inhibition, % at 12.5 µM. AID 743445; in the data active means inhibition above about 50%
# CASP6 VEID inh: blocks human caspase-6 cleavage activity | P55212 | purified caspase-6, Z-VEID-R110 cleavage fluorescence | inhibition, % at 12.5 µM | AID 686996 | 0.53% of 350,000 active;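 active means mean inhibition across replicates at least about 35%, with every replicate also reaching that limit, limit read from the data; inconclusive means only one of the two criteria met; inactive means neither criterion met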;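 further: 0% = median of neutral control wells and 100% = no fluorescence left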
# An asterisk follows results filed as active; ? = inconclusive; nt = not tested or not shown; ! = not confirmed by another sample; [ ] = another dose, or the depositor's remark. Rows were chosen to be rich in hits. Some 4.1% of all compounds tested hit in one or more screens of this group.
SMILES,HIV Env fusion,CFTR F508del cor,ALR H2O2 inh,PglD inh,NSD2 inh,CASP6 VEID inh
CCN1CCN(c2cc(C)c3cc(NC(=O)CCC(=O)N4CCN(c5ccccc5)CC4)ccc3n2)CC1,3.5,-0.7,91.4*,3.5,3.6,-8.4
COc1ccc(NCc2ccc3c(c2)OCO3)cc1Cl,nt,0.3,96.7*,0.8,nt,-1.6
NS(=O)(=O)c1ccc(N/N=C/C=C/c2ccccc2[N+](=O)[O-])cc1,-78.0,2.0,30.4,-9.6,4.6,5.4
C1=C(c2ccccc2)CCN(c2nc3ccccc3n3cnnc23)C1,-11.7,-1.9,95.0*,-0.5,nt,1.7
COc1cccc(S(=O)(=O)N[C@H]2CC[C@@H](CCN)O[C@@H]2CO)c1,68.0*[16.7 µM],1.3,nt,-0.3,nt,5.3
COc1ccc(-c2noc(CCCC(=O)O)n2)cc1,84.4*,nt,-2.5,2.9,-2.3,nt
Cc1occc1C(=O)Nc1c(Cl)cccc1Cl,-14.9,0.7,2.8,-7.5,7.9,0.1
C[C@H](CO)N1C[C@H](C)[C@H](CN(C)C(=O)NC2CCCCC2)Oc2ncc(C#Cc3cccc(F)c3)cc2C1=O,nt,-0.5,nt,3.5,nt,4.0
O=C(C[C@@H]1C[C@@H]2c3cc(NC(=O)C4CCC4)ccc3O[C@@H]2[C@@H](CO)O1)NCc1ccccn1,?,-0.8,nt,2.3,nt,-0.1
O=C(C[C@@H]1C=C[C@@H](NC(=O)c2ccccc2)[C@H](CO)O1)NCc1ccc(Oc2ccccc2)cc1,57.4*[16.7 µM],-1.6,nt,2.0,nt,-4.4
CN(C)c1cccc(C(=O)Nc2ccc(N3CCOCC3)cc2)c1,9.7,nt,90.6*,-5.5,1.8,-0.8
CC1=NN(c2ccc(C(=O)O)cc2)C(=O)/C1=C\c1ccc(OC(=O)c2cccs2)cc1,7.5,-0.9,-13.1,nt,24.0,52.2*
Cc1nnc(SCC(=O)c2c(N)n(C)c(=O)n(C)c2=O)n1Cc1ccccc1,-19.6,nt,-6.8,1.0,0.7,0.8
c1ccc(-c2csc(NC3=NCCCCC3)n2)cc1,3.6,10.6*,-8.7,nt,-2.8,2.4
Cc1ccc2cn[nH]c2c1N,1.7,nt,85.2*,nt,nt,1.8
COc1ccc(C(=O)NC(=S)NNC(=O)c2cnccn2)cc1,nt,nt,-7.2,2.6,-1.9,nt
Cc1noc(C)c1S(=O)(=O)Nc1ccc2c(c1)CC(=O)N([C@@H](C)CO)C[C@@H](C)[C@@H](CN(C)Cc1ccc(C(=O)Nc3ccccc3N)cc1)O2,nt,2.7,nt,nt,nt,2.0
Cc1ccc(CN2CCN(C(=O)C3CCCO3)CC2)cc1 (stereo unspecified),21.6,nt,99.4*,nt,-1.7,nt
CNC(=O)C[C@H]1CC[C@@H]2[C@@H](COc3ccc(NC(=O)Nc4cccc(Cl)c4)cc3C(=O)N2C)O1,?,-0.5,nt,-1.0,nt,-0.2
C/C=C/c1ccc2c(c1)O[C@H](CN(C)Cc1cccc(F)c1)[C@@H](C)CN([C@H](C)CO)S2(=O)=O,7.7[16.7 µM],0.5,nt,0.3,nt,-4.6
CC(=O)NS(=O)(=O)c1ccc(NC(=O)c2cc(-c3cccs3)nc3ccccc23)cc1,-4.8,nt,-3.8,nt,-3.7,nt
CC(C)CC#Cc1ccc2c(c1)O[C@@H](CN(C)C(=O)CN(C)C)[C@@H](C)CN([C@@H](C)CO)S2(=O)=O,13.5[16.7 µM],-1.3,nt,0.3,nt,0.9
CCCCCCCN(c1ccccc1)[C@@H]1C[C@H]2CCCC(=O)N3CC[C@@H](C1)[C@@H]23,73.6*,2.4,nt,-4.1,nt,2.1
CCN(CC)c1ccc(SS(=O)(=O)O)cc1,-87.2,nt,99.2*!,-2.8,49.0,nt
COCCn1c(SCC(=O)NC(=O)NC(C)(C)C)nc2ccccc21,122.8*,nt,-17.1,-4.4,7.5,nt
SMILES,HIV Env fusion,CFTR F508del cor,ALR H2O2 inh,PglD inh,NSD2 inh,CASP6 VEID inh
COc1ccc(CNC(=O)N(C)C[C@@H]2OCc3ccccc3-c3c(n(C)c4ccccc34)C(=O)N([C@@H](C)CO)C[C@@H]2C)cc1,100.2*,3.6,nt,nt,nt,1.8
Oc1ccc(/C=N/Nc2nccnc2Cl)c(O)c1,?,nt,58.5,nt,nt,nt
C=C(C)C(=O)Nc1cccc(C2=NOC3(C2)C[C@@H](C(N)=O)N(C(=O)C(=C)C)C3)c1 (stereo partly specified),-1.4,-0.4,nt,-1.4,nt,37.9*
CCCCn1c(SCc2nnc(-c3ccccc3)o2)nc2c1c(=O)n(C)c(=O)n2C,?,nt,78.1*,-6.7,15.0,nt
COC(=O)[C@]1(C)N[C@H](CN(C)C(=O)Nc2ccc(OC)cc2)[C@@H]2C(=O)N(Cc3ccccc3)C(=O)[C@@H]21,?,-0.9,nt,-4.1,nt,6.3
CO[C@H]1CN(C)C(=O)c2ccc(NS(=O)(=O)c3ccc(C)cc3)cc2OC[C@@H](C)N(C(=O)NC(C)C)C[C@H]1C,nt,-0.5,nt,nt,nt,nt
CCC(C)n1c(NC(=O)c2ccccc2)c(C#N)c2nc3ccccc3nc21 (stereo unspecified),nt,nt,-13.3,-8.4,nt,nt
COc1ccccc1N1CCN(Cc2cc(=O)n3ccsc3n2)CC1,nt,nt,90.0*,-2.6,-2.4,nt
CCCN1CCC(=O)N([C@H](CSc2ccc(OC)cc2)CC(C)C)CC1,-37.7,4.0,98.5*,1.9,nt,-9.0
